# A selection: hits, their analogues and other compounds. The true share with any hit is near 12%.
# USP10 inh: inhibitors of human USP10 deubiquitinase | purified USP10, Ub-rhodamine fluorescence, 60 min | inhibition, % at 20 µM | 47,000 compounds, 1.1% hits
# Target sequence (Q14694 whole entry, looked up): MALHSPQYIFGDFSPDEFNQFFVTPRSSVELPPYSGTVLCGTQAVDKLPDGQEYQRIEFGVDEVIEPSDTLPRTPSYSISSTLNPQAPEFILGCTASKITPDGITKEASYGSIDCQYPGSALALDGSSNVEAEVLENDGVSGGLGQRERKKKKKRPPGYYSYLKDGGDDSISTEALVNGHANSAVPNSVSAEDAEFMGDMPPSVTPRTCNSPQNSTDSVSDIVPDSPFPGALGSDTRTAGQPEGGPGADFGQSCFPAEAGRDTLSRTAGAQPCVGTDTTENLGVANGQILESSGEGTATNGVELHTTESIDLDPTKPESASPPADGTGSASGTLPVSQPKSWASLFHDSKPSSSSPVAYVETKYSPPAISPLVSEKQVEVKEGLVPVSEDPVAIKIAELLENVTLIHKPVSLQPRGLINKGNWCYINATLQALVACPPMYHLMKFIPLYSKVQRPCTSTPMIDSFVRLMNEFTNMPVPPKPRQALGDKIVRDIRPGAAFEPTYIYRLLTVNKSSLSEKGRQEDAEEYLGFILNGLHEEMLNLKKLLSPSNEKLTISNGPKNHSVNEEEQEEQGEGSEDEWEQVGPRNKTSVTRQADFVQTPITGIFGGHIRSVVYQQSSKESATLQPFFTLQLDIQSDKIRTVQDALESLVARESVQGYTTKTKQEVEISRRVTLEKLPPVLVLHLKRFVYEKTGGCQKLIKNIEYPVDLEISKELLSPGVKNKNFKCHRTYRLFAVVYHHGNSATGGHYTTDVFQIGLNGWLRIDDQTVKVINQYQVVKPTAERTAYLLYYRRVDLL
# UCHL1 inh: blocks human UCHL1 ubiquitin-rhodamine cleavage; P09936; purified UCHL1, Ub-rhodamine cleavage fluorescence; inhibition, % at 20 µM; 47,000 compounds, 0.2% hits; AID 1645859
# USP17 block: inhibitors of human USP17 deubiquitinase. A8MUK1. AID 1645855. inhibition, % at 50 µM. 47,000 compounds, 6.5% hits. purified USP17, Ub-rhodamine cleavage fluorescence, 3 h
# USP30 inh: human USP30 deubiquitinase inhibition | 47,000 compounds, 5.3% hits | inhibition, % at 25 µM | Q70CQ3 | AID 1645860 | purified USP30, Ub-rhodamine cleavage fluorescence
# USP7 inh: inhibitors of human USP7 deubiquitinase. purified USP7, Ub-rhodamine cleavage fluorescence. inhibition, % at 20 µM. 47,000 compounds, 0.3% hits. AID 1645854
# USP8 inh: inhibitors of human USP8 deubiquitinase; P40818; purified USP8, Ub-rhodamine cleavage fluorescence, 30 min; inhibition, % at 20 µM; 47,000 compounds, 4.2% hits
# Active calls of the source: *; · = not tested or not shown. Cut-off read from the data, not from the text of the source: active = inhibition above about 30%; inactive = the rest.
SMILES,USP10 inh,UCHL1 inh,USP17 block,USP30 inh,USP7 inh,USP8 inh
Fc1ccccc1Cc1nnc(C2(c3cccc(Br)c3)CCOCC2)o1,0.0,0.0,2.8,-0.4,-33.3,-5.1
O=C(Cn1cnc2c(oc3ccccc32)c1=O)c1ccccc1,0.0,0.6,18.0,0.7,-8.8,17.6
Cc1nc2cc(S(=O)(=O)N3CCC(C(=O)N4CCc5ccccc54)CC3)ccc2n1C1CCCC1,0.6,-0.7,-0.5,29.5,-4.3,-0.3
Cc1nc(N2CCCC2)ncc1-c1cc(=O)[nH]c(NCCc2ccccc2)n1,15.0,4.0,50.2*,63.9*,-0.1,13.1
O=C(COc1ccccc1)Nc1cnc(-c2cccnc2)nc1,-1.9,-0.2,0.5,13.9,-1.3,0.5
CCOC(=O)c1ccc(NC(=O)Cn2c(=O)n(CC(=O)NCc3ccco3)c(=O)c3ccccc32)cc1,35.1*,0.5,41.2*,59.2*,-3.1,10.9
Cc1ccc(CN2CCCn3nc(C(=O)NCc4ccccc4F)cc3C2=O)cc1,-0.6,2.4,11.7,9.4,0.5,4.3
O=C(/C=C/c1ccc2c(c1)OCO2)c1ccc(-n2cncn2)cc1,10.4,3.7,44.8*,·,20.6,6.1
CCOc1ccc(-n2cc(C(=O)Nc3cnc4ccccc4c3)nn2)cc1,8.9,0.2,43.2*,-10.1,6.4,2.0
Cc1cc(C(=O)N2CCOC3(CC=CCN(CCc4ccccc4)C3=O)C2)n2nccc2n1 (centres undefined),-0.3,3.4,2.8,-0.1,1.5,17.2
O=C(NC1CC1)c1ccc(-c2ccc(N3CCCCC3)nc2)cc1,1.3,0.0,47.8*,16.2,4.8,8.0
Cc1c(C(C)OC(=O)c2ccc(F)cc2)sc2ncnn12 (centres undefined),1.7,2.2,16.8,32.0*,-1.3,7.7
CC(C)(C)c1cc2n(n1)[C@@H](C(F)F)C[C@@H](C1CCN(C(=O)CN3CCCCC3)CC1)N2,-2.6,1.1,-39.1,·,-2.2,-5.6
COc1ccc(Cl)c2sc(N3CCN(C(=O)c4ccn(C)n4)CC3)nc12,-4.1,4.4,47.1*,-34.2,-27.5,12.1
O=S(=O)(Nc1nc(-c2ccco2)c(-c2ccco2)s1)c1ccc(F)cc1F,-4.7,7.7,-17.4,-420.7,-18.9,37.4*
C=C1CCC2C(C)(CCC=C(C)C)C(OC(C)=O)CCC2(C)C1Cc1c(O)c(C)c(C)oc1=O (centres undefined),31.9*,8.0,21.0,19.3,16.7,14.8
Clc1ccc(Oc2ncccc2-c2nc3ccccc3s2)cc1,3.0,0.9,7.4,20.3,3.1,-1.9
COc1ccc(-n2ccc(=O)c(-c3nc(-c4ccccc4C)no3)n2)cc1,5.4,2.5,19.2,37.6*,14.7,34.3*
COc1ccccc1-c1noc(Cn2c(=O)[nH]c3cc4c(cc3c2=O)OCO4)n1,-0.8,1.9,26.9,-23.5,-3.6,11.3
CC1(C(=O)NCc2ccc(F)cc2)Cn2nc(-c3ccco3)cc2C(=O)N1c1ccc2c(c1)OCCO2 (centres undefined),12.3,7.5,37.2*,5.0,-8.5,61.4*
COc1cc(-c2cnc3c(NC(C)=O)cc(-c4cncnc4)cn23)cc(OC)c1OC,-2.9,-0.7,-18.8,-10.7,-4.2,-49.1
CCOc1ccc(CN2CCN(C(=O)c3ccc(C#N)cc3)CC2)cn1,1.5,1.2,0.7,2.7,-0.7,5.5
CC(C)C(=O)N1C2CCC1CC(O)(c1nccn1C)C2 (centres undefined),-3.2,-19.1,-101.3,-317.7,-21.7,-10.7
c1ccc(-c2cc(N3CCCCC3)nc(-c3ccncc3)n2)cc1,-14.4,-10.1,-13.1,-40.4,0.0,3.0
O=C(NCC1CCCO1)[C@H](Cc1ccccc1)NC(=O)N1CCn2c1nc1ccccc12 (some centres undefined),-5.7,2.6,5.9,1.9,-7.1,11.2
SMILES,USP10 inh,UCHL1 inh,USP17 block,USP30 inh,USP7 inh,USP8 inh
CC1CCCCN1c1nc2c(c(=O)[nH]c(=O)n2C)n1Cc1ccccc1 (centres undefined),0.2,1.6,-17.7,14.8,-4.8,-1.9
COc1ccccc1NC(=O)CSc1ncnc2c1oc1ccccc12,8.2,0.1,-5.2,-20.6,0.6,4.6
O=C(CC1SC(=O)NC1=O)Nc1cccc(C(F)(F)F)c1 (centres undefined),-8.9,-11.5,-9.5,-49.7,-5.1,-16.0
O=C(Cn1cc(C(=O)C2CC2)c2ccccc21)NCCOc1ccc(Cl)cc1,1.1,0.0,19.8,27.5,10.2,31.8*
O=C(Nc1ccccc1)Nc1cnc2ccc(C(=O)NCc3ccncc3)cn2c1=O,-1.0,-2.4,15.9,19.0,1.3,15.0
O=S(=O)(c1ccc(F)cc1)c1nc(-c2ccco2)oc1SCc1ccc(F)cc1,0.6,4.3,0.2,-73.1,-82.6,14.7
CN(c1ccc(Oc2ccc(C(F)(F)F)cn2)cc1)S(=O)(=O)c1ccccc1,1.9,9.9,38.0*,-4.2,14.6,72.9*
COc1ccc(CC(NCc2ccco2)c2ccccc2)cc1 (centres undefined),1.2,1.3,-0.5,-1.3,3.2,0.7
O=C(CSc1ncnc2c1oc1ccccc12)Nc1ccc2c(c1)OCCO2,11.9,-0.4,65.0*,-15.7,1.8,1.0
Cc1ccc(-c2noc3c(=O)[nH]cnc23)cc1,2.3,1.6,-26.3,-24.1,0.0,-10.7
O=c1ccn(-c2ccccc2)nc1-c1nc(-c2ccc(Br)cc2)no1,0.0,4.2,36.6*,21.2,4.7,62.1*
CN1[C@@H](CCC(=O)N2CCC(O)CC2)CNC(=O)[C@@H]2[C@H]1CCN2Cc1ccc(C(F)(F)F)cc1,-0.4,9.9,-38.9,9.8,0.1,31.6*
Cc1ccc2cc(CCNC(=O)COc3ccc(Cl)cc3)c(=O)[nH]c2c1,-0.1,2.8,37.5*,12.7,-7.0,0.9
Cc1cccc(NC(=O)CC2Nc3ccccc3OC2=O)c1 (centres undefined),-2.6,-2.0,40.5*,-40.7,-5.2,-17.5
CCOc1ccccc1NC(=O)c1cc(C2CC2)n2nccc2n1,-2.9,-1.1,5.6,1.5,2.7,-5.8
O=c1cc(-c2ccc(O)c(O)c2)oc2cc(O)cc(O)c12,36.0*,24.8,99.5*,100.7*,10.7,31.4*
CCCCN(C)C(=O)c1cc2c(=O)n3cccc(C)c3nc2n1Cc1ccccc1,6.7,6.2,62.5*,42.0*,3.7,3.5
Clc1ccccc1CSc1ncnc2c1oc1ccccc12,7.4,-0.5,41.0*,29.6,3.8,22.6

# Assay outcomes as filed in PubChem BioAssay.
